# Screening data from PubChem BioAssay.
# Most compounds without a hit are left out; they make up all but 6% or so of the library.
# D1 antag – antagonists of human D1 dopamine receptor; HEK293 TREx D1 cells, calcium flux, dopamine EC80; active compounds read low; AID 504652; actives 3.2% (n = 360,000); P21728; activity change, negative = inhibition, % at 10 µM; in the data active means activity change below about -30%; further: on the % scale 0 is the no-effect control and ±100 the full control effect
#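 Using tetracycline-induced force-coupled D1 Hek293 cells and a calcium dye, signals were followed for 180 s after compound, then for 180 s after EC80 dopamine, to detect inhibitors.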
# D1 PAM – potentiators of human D1 dopamine receptor; P21728; HEK293 TREx D1 cells, calcium flux, dopamine EC20 potentiation; potentiation, % at 10 µM; actives 0.036% (n = 360,000); AID 504651; in the data active means potentiation above about 30%; further: 0% is about no effect
# D3 ag – agonists of human D3 dopamine receptor; D3R DiscoveRx beta-arrestin cells, luminescence, 90 min; max activation, %; actives 0.58% (n = 410,000); AID 652048; in the data active means max activation above about 30%; further: 0% is about no effect
# Target sequence (P35462 whole entry, looked up): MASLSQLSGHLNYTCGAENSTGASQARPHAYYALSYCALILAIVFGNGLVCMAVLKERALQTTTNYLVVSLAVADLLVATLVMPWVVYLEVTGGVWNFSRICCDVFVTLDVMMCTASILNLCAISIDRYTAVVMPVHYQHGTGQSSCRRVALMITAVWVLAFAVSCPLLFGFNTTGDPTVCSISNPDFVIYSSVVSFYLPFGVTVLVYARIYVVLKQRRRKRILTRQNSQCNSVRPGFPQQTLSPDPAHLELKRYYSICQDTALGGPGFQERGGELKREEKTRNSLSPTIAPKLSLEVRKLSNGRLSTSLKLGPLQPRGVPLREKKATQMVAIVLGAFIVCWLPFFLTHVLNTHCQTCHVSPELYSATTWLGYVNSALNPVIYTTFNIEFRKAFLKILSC
#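 Agonist mode: compounds and dopamine controls were applied to plated cells for 90 min at 37 degrees C after an overnight attachment at 1500 cells/well. Luminescent read-out followed 30 - 60 minutes at room temperature with DiscoveRx detection reagent.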
# D1 ag – human D1 receptor agonism; P21728; actives 1% (n = 360,000); HEK293 T-REx D1 cells, calcium flux, agonist mode; activation, % at 2 µM; in the data active means activation above about 30%; further: 0% is about no effect
#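 Inducible HEK293 T-REx D1 cells, force-coupled to calcium signalling, were plated at 4000 cells/well with tetracycline and held overnight at 30 C. After no-wash calcium dye loading, compound-evoked calcium rise over 180 s flagged agonists.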
# D3 antag – blocks the human D3 dopamine receptor. actives 2.5% (n = 360,000). max response, negative = inhibition, %. D3R cells, DiscoveRx beta-arrestin luminescence, antagonist mode; active compounds read low. AID 652054; in the data active means max response below about -50%; inconclusive means no clear call, values can overlap the other calls; further: on the % scale 0 is the no-effect control and ±100 the full control effect
#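 Cells plated overnight at 1500 cells/well, then exposed to library compounds with dopamine controls for 90 minutes at 37 degrees C. DiscoveRx reagent added for 30–60 minutes at room temperature; luminescence read, quantitative HTS format.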
# Numbers without * were called inactive; ? = inconclusive; . = no result shown.
SMILES,D1 antag,D1 PAM,D3 ag,D1 ag,D3 antag
COc1ccccc1NC(=O)/C(C#N)=C/c1cccnc1,-31*,-6,0,-1,4
COc1cccc(CN2CCN(CCCc3ccccc3)C(CCO)C2)c1OC (centres undefined),0,-3,-21,0,-20
CC(C)(C=O)C1=CC(=O)c2ccccc2C1=O,7,-4,-28,3,-111*
Cc1noc(C)c1CSCC(=O)N(C)CC(=O)Nc1ccc(Cl)cc1,-44*,-8,3,3,-5
Cc1cc(OCC(=O)Nc2cccnc2)c2c(C)c(C)c(=O)oc2c1,-37*,-20,3,3,4
FC(F)(F)c1cccc(N2CCN(CC3CC=CCC3)CC2)c1 (centres undefined),20,5,-17,3,-66*
COc1cccc(-c2cc(C(F)(F)F)c3c(N)c(C#N)sc3n2)c1,-9,17,.,34*,.
COC(=O)c1cnc(N2CCN(c3ccc(OC)cc3)CC2)c2ccccc12,2,-1,10,1,.
CCC1CCCCN1C(=S)Nc1ccc(OC(F)F)cc1 (centres undefined),-43*,0,3,19,5
CC(=C\c1ccccc1)/C=C1/SC(=S)N(CC(=O)O)C1=O,.,.,-1,.,.
Cc1ccc(CS(=O)(=O)c2ncc(Cl)c(C(=O)Nc3nnc(C(C)C)s3)n2)cc1,-1,-1,-21,5,0
Cc1cc(/C=N/Nc2ccc([N+](=O)[O-])cn2)c(C)n1-c1ccccc1,.,-2,-4,3,?
O=C(NCC(c1cccs1)S(=O)(=O)c1cccs1)c1cccc(F)c1 (centres undefined),-5,-5,-9,4,.
CCN(Cc1ccccc1)C(=O)Cn1c(=O)oc2cc(S(=O)(=O)N3CCCCCC3)ccc21,-16,-2,-18,6,.
CCOC(=O)C1CCCN(C(=O)COc2ccccc2F)C1 (centres undefined),-64*,-5,4,2,18
CCCC(=O)Nc1nnc(S(=O)(=O)N(C)Cc2ccc(Cl)cc2)s1,0,0,8,1,.
Cc1cccc(OCCNc2cc(N3CCOCC3)ccc2[N+](=O)[O-])c1,0,-8,8,3,23
CC(=O)Nc1ccc(OCc2nnc(-c3ccccc3)o2)cc1,-48*,-8,9,11,0
O=C(NC1CCCC1)c1ccc2c(=O)n(Cc3ccccc3)c(SCc3cccc([N+](=O)[O-])c3)nc2c1,18,0,-22,2,.
CCOCCCNC(=O)c1cc(Sc2cccc(Cl)c2)nc2ccccc12,-60*,-3,1,7,.
O=C(NCCCN1CCN(c2ccccc2)CC1)c1ccc2nc(Cc3ccccc3)oc2c1,-60*,-3,9,32*,.
Cc1cc(=O)[nH]c2c(C)c(N)ccc12,7,3,4,3,7
Cc1ccc(-c2cc(C(=O)N(Cc3ccccc3)Cc3ccco3)no2)cc1F,0,-4,-5,1,.
COc1ccc(-c2cn(Cc3ccc4c(c3)C(=O)c3ccccc3C4=O)nn2)cc1,-8,-8,19,3,8
CC1CC2=C(C(=O)O1)C(c1ccc(Cl)cc1)Nc1ccccc1N2 (centres undefined),-12,0,-4,1,-52*
SMILES,D1 antag,D1 PAM,D3 ag,D1 ag,D3 antag
Nc1ccc(C2CCCc3nonc32)c2nonc12 (centres undefined),-19,-4,-8,8,-63*
COc1cc2[nH]c(=O)n(CCCC(=O)NCc3ccccc3Cl)c(=O)c2cc1OC,-6,1,-16,2,.
Cc1ccc(C)c(OCCOCCN2CCOCC2)c1,-4,-9,-18,2,-56*
CC(=O)c1cccc(-c2ccnc3c2CC(C(=O)Nc2ccc(Cl)cc2)O3)c1 (centres undefined),.,.,-15,.,-61*
Cc1ccc(C)c(S(=O)(=O)N2CCN(C(=O)C3CC3C)CC2)c1 (centres undefined),4,0,2,3,2
COC(=O)c1cccnc1-n1c(=O)c2cccnc2n(CC(=O)Nc2ccccc2F)c1=O,-4,0,-7,-1,.
O=C(c1cccc(Cl)c1)N1CCN(CCCc2ccccc2)CC1,-2,-7,33*,2,-18
COc1ccc(C(=O)COC(=O)c2n[nH]c3ccccc23)c(OC)c1,23,-4,1,4,50
CCOC(=O)C1CCCN(C(=O)c2cc(-c3ccco3)nc3ccccc23)C1 (centres undefined),.,.,3,.,0
Cc1ccc2oc(=O)c3cnn(CC(=O)N4CCN(c5cc(Cl)ccc5C)CC4)c3c2c1,-11,-1,13,3,.
COc1cccc(-c2cc(C(=O)NCc3ccco3)no2)c1,-9,-5,-7,1,-11
CCc1c(C)nc2nncn2c1Nc1cccc(C)c1,8,-2,4,4,.
Cc1cccnc1C(NC(=O)C1CCN(Cc2ccccc2)CC1)c1ccc(F)cc1 (centres undefined),.,.,-12,.,-55*
Cc1cc(Cl)ccc1OCCCC(=O)NC1CCN(C)CC1,-42*,-15,-18,23,-16
COc1ccc(C2c3[nH]c4ccc(OC)cc4c3CCN2C(=O)Nc2ccccc2)cc1 (centres undefined),-9,-2,-18,4,.
COc1ccc(OC)c(-c2cc(C(=O)Nc3c(C)nn(Cc4ccccc4)c3C)no2)c1,-44*,1,35*,4,23
O=C(O)CN1C(=O)NC2NC(=O)NC21 (centres undefined),6,-6,-4,0,16
Cc1ccc(Nc2cc(C)c3ccc(O)cc3n2)cc1C,3,-19,-19,33*,-57*
COc1ccc(NC(=O)C(=O)NNC(=O)c2cccs2)cc1,7,-5,-8,1,-21
O=C1c2ccc([N+](=O)[O-])cc2C(=O)N1c1ccc(Cl)cn1,1,2,3,0,0
